Experimental data from PubChem BioAssay.

Assay: P. aeruginosa biofilm formation inhibitors, primary screen, strain PAO1, LB-PBS medium, absorbance 600 nm (AID 1176); also: test concentration not given here
Details: P. aeruginosa PAO1 growth/biofilm, A600, 12 h; higher = more signal; call rule not given here

z-score, inactive:
COC(=O)c1ccc(C(O)C2C=CC3C(=O)N(C)C(=O)C3N2NC(=O)OC(C)(C)C)o1 (stereo not given) 0.599
CCOC(=O)C1=C[C@@H](CC)N(S(=O)(=O)c2ccc(C)cc2)[C@H]1c1ccccc1 0.325
COC(=O)[C@@]1(Cc2ccccc2)[C@H]2c3cc(C(=O)N(C)C)n(Cc4c(-c5ccccc5)noc4C)c3C[C@H]2CN1C(=O)c1ccccc1 1.98
COCCOC(=O)N1C(=O)[C@@]2(c3cc(C#CCNC(N)=O)ccc31)[C@H](c1ccccc1OCCO)N1[C@H](c3ccccc3)[C@H](c3ccccc3)OC(=O)[C@H]1[C@@H]2C(N)=O 0.971
CC(C)N1C(=O)[C@@]2(c3ccc([N+](=O)[O-])cc3)CC(=O)N(CC34CC5CC(CC(C5)C3)C4)[C@@H]2c2ccc(CO)cc21 -0.0902
CC(=O)NCCCC[C@@H]1NC(=O)[C@@H]2C[C@H](C(=O)NCCCCN(C)C)[C@H](c3ccc(O)cc3)N2C1=O -0.201
Cc1ccccc1C(O)C1C=CC2C(=O)N(C)C(=O)C2N1N1CCCCC1 (stereo not given) 0.723
CCOC(=O)C[C@H]1[C@H](OC(=O)c2ccc(C(=O)c3ccccc3)cc2)[C@@H](NC(=O)C2CCCCC2)c2cc(OCCCO)ccc2N1C(=O)c1ccccc1 0.0186
COc1ccc([Si](C)(C)[C@@H]2[C@@H](CC(=O)N3CCC[C@H]3CO)O[C@]3(C(=O)N(C)c4c(Br)cc(C)cc43)[C@H]2C)cc1 0.331
COC(=O)[C@@]1(Cc2ccc(F)cc2)[C@H]2c3cc(C(=O)N4CCCC4)n(Cc4cccc5ccccc45)c3C[C@H]2CN1C(=O)c1ccccc1 0.784
C=CC(COC(C)=O)NS(=O)(=O)c1ccc(Br)cc1 (stereo not given) 0.212
CC(C)(C)OC(=O)CC[C@@]1(C(=O)O)N=C(c2ccc(OCCCO)cc2)O[C@@H]1c1ccccc1N=[N+]=[N-] 0.659
CCOC(=O)C1=CCC(c2ccc(C#N)cc2)N(S(=O)(=O)c2ccc(C)cc2)C1 (stereo not given) 0.654
O=C1OCCC=C[C@H]2OC34C=CCN(Cc5ccccc5)C(=O)[C@H]3N(CCCO)C(=O)[C@@H]4C12 (stereo not given in full) 0.152
O=C1OCC=C[C@H]2OC34C=CCN(c5ccc(Cl)cc5)C(=O)[C@H]3N(CCCCCCO)C(=O)[C@@H]4[C@@H]12 (stereo not given in full) -0.497
COC(=O)C(CC#Cc1ccc2c(c1)[C@]1(C(=O)N2)[C@H](c2ccc(OCCO)cc2)N2[C@H](c3ccccc3)[C@H](c3ccccc3)OC(=O)[C@H]2[C@@H]1C(=O)NC[C@H](O)c1ccccc1)C(=O)OC 1.05
CCOC(=O)C1=CC[C@@H](c2ccccc2Cl)N(S(=O)(=O)c2ccc(C)cc2)C1 -0.308
O=C1O[C@H](c2ccccc2)[C@H](c2ccccc2)N2[C@H]1[C@@H](C(=O)O)[C@]1(C(=O)Nc3ccc(C#CC4=CCCCC4)cc31)[C@H]2c1ccc(OCCO)cc1 3.39
N#Cc1ccc(NN2C(C(O)c3ccc([N+](=O)[O-])cc3)C=CC3C(=O)N(c4ccccc4)C(=O)C32)cc1 (stereo not given) 1.23
C=C(CCCC)/C(=C/C[C@H](OC(C)=O)c1ccc(CO)o1)c1cnc2ccccc2c1 1.58
O=C1OCCC=C[C@H]2OC34C=CCN(Cc5ccccc5)C(=O)[C@H]3N(CCCCCCO)C(=O)[C@@H]4C12 (stereo not given in full) -0.208
C[C@]1(C(=O)NCc2ccccc2)c2ccccc2C(=O)N(Cc2ccc(OC(F)(F)F)cc2)[C@H]1c1ccc(CO)cc1 0.609
CC(C)NC(=O)[C@@]1(Cc2ccccc2I)c2ccccc2C(=O)N(Cc2ccccc2)[C@H]1c1ccc(CO)cc1 0.972
O=C1N(CCS(=O)(=O)c2ccccc2)c2ccccc2C[C@@]12COC(c1ccc(OCCCO)cc1)=N2 0.603
CC1CC/C=C\[C@H]2OC34C=CCN(Cc5ccccc5)C(=O)[C@H]3N(CCCCCO)C(=O)[C@@H]4C2C(=O)O1 (stereo not given in full) -0.565
